Assay results reported in PMC5540273 (PLoS ONE, 2017).

Columns and labels:
Conditions in all cases: concentration: 1 μM, replicates: in singlicate; n = 1
[1] = system: PLK2
[2] = system: PLK3
[3] = system: PLK4
[4] = system: PRKCD
[5] = system: PRKCE
[6] = system: PRKCH
[7] = system: PRKCI
[8] = system: PRKCQ
[9] = system: PRKD1
[10] = system: PRKD2
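Also: KINOMEscan kinase panel screen.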

| Compound | %Inh [1] | %Inh [2] | %Inh [3] | %Inh [4] | %Inh [5] | %Inh [6] | %Inh [7] | %Inh [8] | %Inh [9] | %Inh [10] |
| --- | --- | --- | --- | --- | --- | --- | --- | --- | --- | --- |
| O=C(Nc1n[nH]c2nc(-c3ccccc3)ccc12)C1CC1 [SB-708999] | 0% | 0% | 17% | 0% | 2% | 24% | 27% | 0% | 0% | 7% |
| CN(C)CCOc1ccc(-c2cc(-c3ccc(Cl)c(O)c3)c(-c3ccncc3)[nH]2)cc1.Cl.Cl [SB-684387] | 4% | 11% | 31% | 0% | 26% | 2% | 14% | 3% | 14% | 2% |
| O=C(O)C(F)(F)F.O=c1[nH]ccc2nc(N[C@@H]3CCNC3)nc(Nc3cc(Cl)cc(Cl)c3)c12 [GSK2188764] | 26% | 16% | 81% | 99.6% | 100% | 97.4% | 85% | 95.1% | 82% | 93.4% |
| Cc1ccccc1CC(=O)N1CCc2cc(-c3cn(C)c4ncnc(N)c34)ccc21 [GSK2603346] | 2% | 0% | 0% | 0% | 0% | 51% | 22% | 35% | 18% | 0% |
| CN1CCN(Cc2ccc(NC(=O)Nc3ccc(N(C)c4ccnc(Nc5ccc(CS(C)(=O)=O)cc5)n4)cc3)cc2)CC1.Cl [GW827654] | 12% | 3% | 90% | 5% | 5% | 0% | 23% | 38% | 23% | 27% |
| Fc1cc(Cl)ccc1Nc1ccnc2cc(-c3ccc(CN4CCSCC4)o3)ccc12 [GW560106] | 0% | 0% | 97.6% | 14% | 13% | 21% | 23% | 0% | 24% | 19% |
| Cl.Cl.NC(CNC(=O)c1cc(Br)c(-c2ccnc3[nH]ccc23)s1)c1ccccc1 (stereo not shown) [GSK1322949] | 74% | 48% | 41% | 76% | 93.1% | 92.6% | 36% | 74% | 0% | 24% |
| Cc1nn2c(=O)cc(N3CCO[C@H](C)C3)nc2n1Cc1cccc(Cl)c1Cl [GSK2373693] | 0% | 0% | 48% | 0% | 74% | 13% | 24% | 12% | 14% | 2% |
| CN(c1ccc(NC(=O)Nc2cccc(Cl)c2)cc1)c1ccnc(N)n1.Cl [GW830707] | 14% | 3% | 14% | 7% | 28% | 0% | 0% | 0% | 0% | 0% |
| CC(C)c1nc(-c2cccc(NS(=O)(=O)c3c(F)cccc3F)c2)c(-c2ccnc(Nc3ccc(N4CCOCC4)nc3)n2)s1.Cl [GSK1723980] | 0% | 0% | 100% | 0% | 0% | 2% | 20% | 27% | 93.9% | 99.4% |
| Cc1ccc(O)cc1Nc1ccnc2cc(-c3ccc(CN4CCCCC4)o3)ccc12 [GW557777] | 13% | 0% | 0% | 0% | 0% | 0% | 0% | 0% | 96.5% | 97.8% |
| Cn1cc(-c2ccc3c(c2)CCN3C(=O)Cc2cc(F)cc(F)c2F)c2c(N)ncnc21 [GSK2634140] | 0% | 0% | 0% | 0% | 0% | 17% | 0% | 20% | 100% | 0% |
| Nc1cccc(-c2ccc3c(N)n[nH]c3c2)c1 [GSK2193613] | 0% | 0% | 4% | 68% | 11% | 61% | 0% | 20% | 0% | 2% |
| Cc1ccc(NC(=O)c2cccc(N3CCCCC3)c2)cc1-c1ccc(C(=O)NCC2CC2)cc1 [GSK1917008] | 0% | 0% | 0% | 10% | 3% | 19% | 5% | 0% | 0% | 0% |
| O=C(Nc1n[nH]c2nc(-c3cccc(O)c3)ccc12)C1CC1 [SB-711805] | 11% | 14% | 31% | 1% | 83% | 0% | 13% | 0% | 0% | 20% |
| Cl.N#CCc1ccc(Nc2nccc(Nc3ccc(Oc4ccccc4)cc3)n2)cc1 [GW639905] | 0% | 0% | 1% | 0% | 6% | 0% | 4% | 0% | 0% | 0% |
